Outcome and AC50 data for 34 molecules are collected here from PubChem BioAssay (EPA / NIEHS).

Inconclusive results are not listed. Activity calls are given as the source filed them. How the source made its calls, unless noted: active means hit-call score of the fitted dose curve at least 0.9, where 1 is the maximum; inactive means score below 0.9.

The nature of experiment [1]: ATG_TAL_CIS: Attagene CIS-FACTORIAL HepG2 Assay for human TAL Basal Promoter (AID 2282966).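 Further: background control endpoint measuring basal TAL promoter reporter mRNA not a specific factor.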 To be noted: HepG2 Attagene cis-factorial TAL promoter reporter; actives raise or lower the signal. Put shortly: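 Fluorescence of labelled reporter cDNA fragments, resolved by capillary electrophoresis, gave the readout. Human HepG2 liver cells carried transiently transfected cis-element reporter units and were treated for 24 hours; activity was fitted bidirectionally against DMSO.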

Experiment [2] in a line: ATG_TGFb_CIS: Attagene CIS-FACTORIAL HepG2 Assay for human Transforming Growth Factor (TGF) (AID 2282967). To be noted: HepG2 Attagene CIS TGFb reporter, mRNA transcription; actives raise or lower the signal. In outline: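 Transient MRTU transfection of HepG2 (FuGene 6). Dose 24 h. TriZol RNA, oligo(dT) RT, PCR, 6-FAM primer extension, HpaI cut, CE. Bidirectional fit, DMSO = baseline.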

A short description of experiment [3]: ATG_VDRE_CIS: Attagene CIS-FACTORIAL HepG2 Assay for human Vitamin D Receptor Element (VDRE) (AID 2282968). Particulars: HepG2 VDRE cis-reporter transcription, actives raise or lower the signal. Put shortly:
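In transiently transfected HepG2 liver cells, gain or loss of reporter mRNA after 24 h exposure is scored relative to DMSO, using fluorescence detection by capillary electrophoresis of RT-PCR products.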

Experiment [4] concerns the target Estrogen receptor (Homo sapiens) (UniProt P03372). Description: ATG_ERa_TRANS: Attagene TRANS-FACTORIAL HepG2 Assay for human Estrogen Receptor alpha (ERa) (AID 2282970; active means hit-call score of the fitted dose curve at least 0.9, where 1 is the maximum). To be noted: HepG2 Attagene TRANS ERa GAL4 reporter, mRNA. Put shortly: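 Human liver HepG2, transient transfection of multiple GAL4-UAS reporter units; TRANS format (exogenous NR-Gal4 chimera). 24 h dosing. Readout: reporter mRNA, RT-PCR, 6-FAM primer extension, HpaI digest, capillary electrophoresis. Positive direction vs DMSO.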

Experiment [5] has as its target X-box-binding protein 1 (Homo sapiens) (UniProt P17861). Kind of experiment: ATG_Xbp1_CIS: Attagene CIS-FACTORIAL HepG2 Assay for human X-box Binding Protein 1 (XBP1) (AID 2282972). Particulars: HepG2 XBP1 cis-element reporter, Attagene multiplex; actives raise or lower the signal. In outline: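 HepG2 cells transiently transfected with cis-regulated multiple reporter transcription units; endogenous transcription factor activity measured 24 hours after chemical dosing. Reporter mRNA quantified by RT-PCR, 6-FAM primer extension, HpaI digestion and capillary electrophoresis; bidirectional fitting versus DMSO.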

The target of experiment [6] is Steroid hormone receptor ERR1 (Homo sapiens) (UniProt P11474). Description: ATG_ERRa_TRANS: Attagene TRANS-FACTORIAL HepG2 Assay for human Estrogen-Related Receptor alpha (ERRa) (AID 2282971; active means hit-call score of the fitted dose curve at least 0.9, where 1 is the maximum). Particulars: HepG2 Attagene TRANS reporter, ERRa transactivation. In outline:
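Reporter transcript induction was quantified by RT-PCR and capillary electrophoresis of FAM-labelled, HpaI-cut products after 24 h treatment of HepG2 cells carrying transiently transfected GAL4-UAS reporter units and an exogenous ERRa-Gal4 fusion; activity scored as increase over DMSO.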

Experiment [7] is described as follows: ATG_M_19_TRANS: Attagene TRANS-FACTORIAL HepG2 Assay for M19 Transcription Factor (Internal Marker) (AID 2282974; active means hit-call score of the fitted dose curve at least 0.9, where 1 is the maximum). Particulars: HepG2 Attagene TRANS-FACTORIAL M19 internal marker reporter. In outline:
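Multiplexed TRANS format: HepG2 liver cells bearing transient GAL4-UAS reporter units, chemical treatment 24 h, reporter transcripts quantified by RT-PCR plus capillary electrophoresis. DMSO defines baseline.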

Experiment [8] in a line: ATG_GAL4_TRANS: Attagene TRANS-FACTORIAL HepG2 Assay for GAL4 (Internal Marker) (AID 2282976; active means hit-call score of the fitted dose curve at least 0.9, where 1 is the maximum). Particulars: HepG2 Attagene TRANS GAL4 internal marker reporter. In outline:
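First, HepG2 cells were transfected with reporter units under GAL4-UAS control. Next, they were treated with chemical for 24 h. Finally, RNA was reverse-transcribed, PCR-amplified, FAM-labelled and resolved by capillary electrophoresis, with induction scored against DMSO.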

The target of experiment [9] is Estrogen-related receptor gamma (Homo sapiens) (UniProt P62508). Kind of experiment: ATG_ERRg_TRANS: Attagene TRANS-FACTORIAL HepG2 Assay for human Estrogen-Related Receptor gamma (ERRg) (AID 2282977; active means hit-call score of the fitted dose curve at least 0.9, where 1 is the maximum;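 further: hits increase reporter signal over DMSO so potencies reflect activators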). Particulars: HepG2 Attagene TRANS reporter, ERRg transactivation. In outline: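 HepG2 cells transiently transfected with multiplexed GAL4-UAS reporter units and chimeric NR-Gal4 constructs were exposed to test chemicals for 24 h. Reporter mRNA was measured by RT-PCR, 6-FAM primer extension, HpaI digestion and capillary electrophoresis; gain-of-signal versus DMSO.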
Sequence of Estrogen-related receptor gamma (Homo sapiens) (P62508 whole entry, looked up, the tested form may be a part): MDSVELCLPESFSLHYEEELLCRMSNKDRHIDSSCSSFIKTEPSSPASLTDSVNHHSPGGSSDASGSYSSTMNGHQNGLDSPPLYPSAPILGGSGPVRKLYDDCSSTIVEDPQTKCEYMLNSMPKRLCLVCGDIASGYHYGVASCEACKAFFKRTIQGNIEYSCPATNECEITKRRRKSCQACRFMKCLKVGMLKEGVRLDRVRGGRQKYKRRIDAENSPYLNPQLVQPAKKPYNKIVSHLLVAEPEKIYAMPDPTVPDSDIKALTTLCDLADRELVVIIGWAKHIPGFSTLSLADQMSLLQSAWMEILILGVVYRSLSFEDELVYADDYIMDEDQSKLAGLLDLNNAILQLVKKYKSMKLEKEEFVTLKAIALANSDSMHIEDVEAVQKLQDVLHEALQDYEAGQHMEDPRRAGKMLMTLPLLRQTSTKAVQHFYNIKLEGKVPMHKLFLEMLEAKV

Sequence of Estrogen receptor (Homo sapiens) (P03372 whole entry, looked up, the tested form may be a part): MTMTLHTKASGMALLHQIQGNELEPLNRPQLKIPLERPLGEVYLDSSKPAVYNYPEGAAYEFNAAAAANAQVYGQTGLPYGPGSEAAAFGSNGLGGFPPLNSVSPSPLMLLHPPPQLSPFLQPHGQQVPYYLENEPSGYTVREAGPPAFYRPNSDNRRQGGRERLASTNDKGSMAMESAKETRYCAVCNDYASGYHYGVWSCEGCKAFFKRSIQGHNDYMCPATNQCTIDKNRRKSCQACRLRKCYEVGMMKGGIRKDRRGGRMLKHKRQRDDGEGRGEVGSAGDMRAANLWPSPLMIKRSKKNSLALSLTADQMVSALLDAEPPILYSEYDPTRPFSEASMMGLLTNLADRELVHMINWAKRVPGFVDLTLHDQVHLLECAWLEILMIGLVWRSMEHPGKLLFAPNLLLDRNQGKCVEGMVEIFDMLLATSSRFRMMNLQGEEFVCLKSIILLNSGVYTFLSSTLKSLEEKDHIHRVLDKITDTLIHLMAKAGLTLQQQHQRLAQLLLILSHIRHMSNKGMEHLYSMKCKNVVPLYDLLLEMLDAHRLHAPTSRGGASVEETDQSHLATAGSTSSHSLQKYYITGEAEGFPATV
Sequence of X-box-binding protein 1 (Homo sapiens) (P17861 whole entry, looked up): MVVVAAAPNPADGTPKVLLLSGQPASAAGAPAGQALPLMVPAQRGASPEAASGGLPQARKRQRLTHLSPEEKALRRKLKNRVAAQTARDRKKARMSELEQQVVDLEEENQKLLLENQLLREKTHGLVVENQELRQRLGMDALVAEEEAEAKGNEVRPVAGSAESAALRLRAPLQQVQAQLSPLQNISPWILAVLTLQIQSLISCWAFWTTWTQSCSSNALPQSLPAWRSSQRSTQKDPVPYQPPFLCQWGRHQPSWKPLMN
Sequence of Steroid hormone receptor ERR1 (Homo sapiens) (P11474 whole entry, looked up, the tested form may be a part): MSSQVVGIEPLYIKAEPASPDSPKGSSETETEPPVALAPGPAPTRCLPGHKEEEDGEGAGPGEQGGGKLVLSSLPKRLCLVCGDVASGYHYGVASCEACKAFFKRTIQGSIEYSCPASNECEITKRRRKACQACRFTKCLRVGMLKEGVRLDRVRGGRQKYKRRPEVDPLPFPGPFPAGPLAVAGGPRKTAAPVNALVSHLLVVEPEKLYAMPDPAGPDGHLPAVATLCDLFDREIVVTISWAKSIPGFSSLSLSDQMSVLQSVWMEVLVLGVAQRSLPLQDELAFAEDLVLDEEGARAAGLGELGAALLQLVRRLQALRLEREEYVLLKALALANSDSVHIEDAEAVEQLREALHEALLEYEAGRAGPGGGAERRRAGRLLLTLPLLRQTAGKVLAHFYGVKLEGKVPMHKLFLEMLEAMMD

In the case of `CC(=O)C=CC1=C(C)CCCC1(C)C`, the molecule was classed as inactive in [1], in experiment [2], in [4] and in [5]. Further, in [3], the AC50 is 1.26 µM (active).
With `O=CCCc1ccccc1`, the molecule was classed as inactive in [1], in experiment [2], in experiment [3], in experiment [6], in experiment [5] and in experiment [7].
Regarding `CC(=O)/C=C/C1=C(C)CCCC1(C)C`, the outcome in [1], in experiment [2], in experiment [4] and in experiment [5] was inactive. Besides, the AC50 in experiment [3] is 3.58 µM (active).
`OCCOCCOCCOCCO`: the outcome in experiment [1], in experiment [2], in [3], in experiment [4] and in [5] was inactive.
On to `CN1[C@@H]2CC(OC(=O)[C@H](CO)c3ccccc3)C[C@H]1[C@@H]1O[C@@H]12` (stereo partly drawn), for which the outcome in experiment [1], in [2], in [3], in experiment [4], in [5] and in [8] was inactive.
As for `O=Cc1ccc(Cl)c([N+](=O)[O-])c1`, the molecule was classed as inactive in experiment [1], in experiment [2] and in experiment [4]. Besides, the AC50 is 100 µM (active) in experiment [3] and 149 µM (active) in experiment [5].
Turning to `O=C(O)CCCCCCCCCCC(=O)O`, the result in [1], in experiment [2], in experiment [3], in [4], in experiment [5] and in experiment [7] was inactive.
Take `C#C[C@]1(O)CC[C@H]2[C@@H]3CCC4=Cc5oncc5C[C@]4(C)[C@H]3CC[C@@]21C`: the call in [1] and in experiment [2] was inactive. For the same molecule, the AC50 is 4.54 µM (active) in experiment [3], 0.412 µM (active) in experiment [4] and 42.1 µM (active) in experiment [5].
Regarding `CCCCNC(=O)NS(=O)(=O)c1ccc(N)cc1`, the molecule was called inactive in experiment [1], in experiment [2], in [3], in experiment [6] and in [5].
Regarding `O=S(=O)(O)c1ccc(O)c2ncccc12`, the call in experiment [1], in experiment [2], in experiment [3], in [4] and in experiment [5] was inactive.
As for `CC(CCO)CCc1ccccc1` (stereo not drawn), the call in experiment [1], in experiment [2], in experiment [3], in experiment [5] and in experiment [7] was inactive. Moreover, in experiment [4], the AC50 was 25.2 µM (active).
Turning to `CCCC(=O)c1cc(O)c(O)cc1O`, the outcome in experiment [1], in experiment [2], in [3], in [4], in experiment [5] and in experiment [7] was inactive. Further, the result in experiment [8] and in experiment [9] was inactive.
On to `CC1(C)C(=O)N(Br)C(=O)N1Cl`, for which the molecule was called inactive in experiment [1], in experiment [2], in experiment [3], in experiment [6], in experiment [5] and in experiment [7]. In addition, the outcome in [8] was inactive.
As to `C=C(C)C(=O)O[C@H]1C[C@@H]2CC[C@@]1(C)C2(C)C`, the molecule was classed as inactive in experiment [1], in experiment [3], in experiment [5] and in experiment [7]. For the same molecule, the AC50 in experiment [2] was 143 µM (active); in [4] it was 38 µM (active).
Take `CNCCCC12CCC(c3ccccc31)c1ccccc12`: the result in [1], in experiment [2] and in [4] was inactive. Also, the AC50 is 15 µM (active) in [3] and 14.9 µM (active) in experiment [5].
As for `CC(C)C(C)(C)C(C)(C)C(C)(C)S`, the call in experiment [1], in experiment [2] and in experiment [5] was inactive. The AC50 is 6.65 µM (active) in [3] and 40.8 µM (active) in experiment [4].
As for `CO[Si](C)(OC)c1ccccc1`, the molecule was classed as inactive in experiment [1], in experiment [2], in experiment [4], in experiment [5] and in experiment [7]. In addition, the AC50 in experiment [3] is 7.98 µM (active).
For the molecule `C=C(C)[C@@H]1CCC2=CC(=O)C[C@@H](C)[C@]2(C)C1`, the result in experiment [1], in experiment [3], in experiment [4], in [5] and in experiment [7] was inactive. In addition, in experiment [2], the AC50 was 152 µM (active).
As to `O=Cc1ccc(F)cc1`, the molecule was called inactive in experiment [1], in [2], in experiment [3], in experiment [4], in experiment [5] and in experiment [8].
Turning to `CC(C)C[C@H]1C(=O)N2CCC[C@H]2[C@]2(O)O[C@](NC(=O)[C@@H]3C=C4c5cccc6[nH]c(Br)c(c56)C[C@H]4N(C)C3)(C(C)C)C(=O)N12`, the AC50 is 2.19 µM (active) in experiment [1] and 1.3 µM (active) in experiment [3]. In addition, the molecule was classed as inactive in [2], in experiment [6], in experiment [5], in experiment [7], in experiment [8] and in experiment [9].
As for `CCCCCCCCC`, the outcome in [1], in experiment [2], in experiment [3], in experiment [4], in experiment [5] and in experiment [7] was inactive. In experiment [8], the molecule was called inactive.
Turning to `Nc1cc(Cl)c(O)c(Cl)c1`, the molecule was called inactive in experiment [1], in experiment [2], in [4], in [6], in [5] and in experiment [7]. Besides, the molecule was called inactive in experiment [9]. Further, in [3], the AC50 was 70.7 µM (active).
`COc1ccc(Cl)cc1C`: the outcome in experiment [1], in experiment [2], in experiment [3], in experiment [6], in experiment [5] and in experiment [7] was inactive. Besides, the molecule was classed as inactive in experiment [8] and in experiment [9].
Consider `NCCOCCO`, for which the molecule was called inactive in experiment [1], in experiment [2], in experiment [3], in [4], in experiment [6] and in experiment [5]. Also, the result in experiment [7] and in [9] was inactive.
As to `CCN(CC)c1ccc(C(=C2C=CC(=[N+](CC)CC)C=C2)c2ccc(S(=O)(=O)O)cc2S(=O)(=O)[O-])cc1`, the result in experiment [1], in experiment [2], in experiment [3], in [6], in experiment [5] and in [7] was inactive. The molecule was called inactive in experiment [8] and in experiment [9].
As for `NC(N)=NC(=O)c1nc(Cl)c(N)nc1N`, the molecule was called inactive in [1], in experiment [2], in [3], in experiment [4] and in experiment [5].
`O=C(O)C[C@H](O)C[C@H](O)/C=C/c1c(C2CC2)nc2ccccc2c1-c1ccc(F)cc1`: the molecule was called inactive in experiment [1], in experiment [2], in experiment [3], in [4], in experiment [6] and in [5]. The molecule was classed as inactive in experiment [8].
As for `C[C@H]1C[C@H]2[C@@H]3CCC4=CC(=O)C=C[C@]4(C)[C@@]3(F)[C@@H](O)C[C@]2(C)[C@@]1(O)C(=O)COP(=O)(O)O`, the molecule was called inactive in experiment [1], in experiment [2], in experiment [3], in experiment [4], in experiment [5] and in [7].
In the case of `Nc1cc([N+](=O)[O-])ccc1Cl`, the call in experiment [1], in experiment [2], in [3], in experiment [6], in experiment [5] and in [8] was inactive.
For the molecule `CC(O)C(C)O` (stereo not drawn), the call in experiment [1], in experiment [2], in [3], in experiment [5], in experiment [7] and in [8] was inactive.
Regarding `Cc1ccc(C(=O)O)o1`, the outcome in experiment [1], in experiment [2], in experiment [3] and in [5] was inactive.
`O=S(=O)(O)NC1CCCCC1`: the result in experiment [1], in experiment [2], in [3], in [5] and in experiment [7] was inactive.
`CCC(C)CCCC(C)(C)O` (stereo not drawn): the outcome in experiment [1], in experiment [2], in [3], in experiment [5] and in experiment [7] was inactive.
As for `O=C(O)c1snc(Cl)c1Cl`, the result in [1] and in experiment [2] was inactive. Also, the AC50 is 161 µM (active) in [3] and 140 µM (active) in experiment [5].
